Assay type in all cases: functional
The target in assay [1] is Solute carrier family 2, facilitated glucose transporter member 1 (Homo sapiens) (UniProt P11166). Nature of the assay: ST_JUDE_LEISH: Cytotoxicity at 2uM final concentration against transgenic Leishmania Mexicana promastigotes LmGLUT1 that are glucose transport deficient and complemented with the human glucose transporter GLUT1. Activity is measured by DNA content using SYBR green in vitro.

Assay [2] concerns the target Hexose transporter 1 (Plasmodium falciparum) (UniProt O97467). Put plainly: ST_JUDE_LEISH: Cytotoxicity at 2uM final concentration against transgenic Leishmania Mexicana promastigotes LmPfHT that are glucose transport deficient and complemented with the Plasmodium falciparum hexose transporter. Activity is measured by DNA content using SYBR green in vitro.
The target in assay [3] is Glucose transporter (Leishmania mexicana) (UniProt O61059). Put plainly: ST_JUDE_LEISH: Cytotoxicity at 2uM final concentration against transgenic Leishmania Mexicana promastigotes LmGT2 that are glucose transport deficient and complemented with the L. Mexicana glucose transporter 2. Activity is measured by DNA content using SYBR green in vitro.

The structures appear in SMILES notation.

The inhibition is the drop in the measured response relative to a control, in per cent.

Solute carrier family 2, facilitated glucose transporter member 1 (Homo sapiens), sequence (P11166 whole entry): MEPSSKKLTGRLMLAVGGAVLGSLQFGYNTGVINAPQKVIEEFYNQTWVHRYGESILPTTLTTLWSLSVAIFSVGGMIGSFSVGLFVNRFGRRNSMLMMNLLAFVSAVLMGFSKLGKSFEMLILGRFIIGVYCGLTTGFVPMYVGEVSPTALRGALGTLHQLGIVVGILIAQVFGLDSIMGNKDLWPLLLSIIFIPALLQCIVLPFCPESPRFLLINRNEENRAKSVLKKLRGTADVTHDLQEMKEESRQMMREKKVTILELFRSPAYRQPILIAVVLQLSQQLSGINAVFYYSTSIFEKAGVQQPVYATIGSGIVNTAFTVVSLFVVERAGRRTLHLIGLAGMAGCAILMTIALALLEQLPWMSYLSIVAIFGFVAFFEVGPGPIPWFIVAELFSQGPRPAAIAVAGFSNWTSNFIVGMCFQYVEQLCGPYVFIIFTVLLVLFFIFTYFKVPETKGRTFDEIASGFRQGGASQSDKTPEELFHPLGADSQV

On to `Cc1ccc(C2CC(c3cccs3)=NN2C(=O)c2ccc(Br)o2)cc1` (stereo unspecified), for which the inhibition was found to be 3.24% in assay [1], 1.47% in assay [2] and 2.89% in assay [3].

On to `N#Cc1ccc(-c2ccc(C(=O)NCCCCN3CCC(c4ccc5c(c4OCC(N)=O)CCCC5)CC3)nc2)cc1`, for which the inhibition in assay [1] was determined as 3.35%; in assay [2], 0.86%; in assay [3] it was 2.97%.

Consider `Cc1ccc(-c2nn3c(O)c4c(nc3c2C)CCCC4)cc1`, for which the inhibition in assay [1] is -0.48%; in assay [2], 1.68%; in assay [3] it was 1.28%.

Consider `OC[C@H]1CCCN1CC#Cc1cc2c(Nc3ccc(OCc4cccc(F)c4)c(Cl)c3)ncnc2s1`, for which the inhibition turned out to be 3.54% in assay [1], 3.56% in assay [2] and 2.65% in assay [3].

As for `O=C(Nc1ccc2c(c1)CCC2)c1ccc(CN2CCCN(Cc3cccc(O)c3)CC2)cc1`, the inhibition was found to be 11.2% in assay [1], 12.1% in assay [2] and 9.95% in assay [3].

On to `Cc1nnsc1C(=O)Nc1cccc(-c2cccc(-c3nc4cc(C(F)(F)F)ccc4[nH]3)c2)c1`, for which the inhibition is 6.42% in assay [1], 6.2% in assay [2] and 6.93% in assay [3].

Take `Cc1cc(N[C@@H](Cc2ccccc2)C(=O)NCCOc2ccccc2)nc(NCCOc2ccccc2)n1`: the inhibition in assay [1] came out at 1.88%; in assay [2], 0.27%; in assay [3] it was 2.71%.

`O=C(c1ccc(Cl)cc1)C1CCCN(C2CCN(CCc3ccccc3)CC2)C1` (stereo unspecified): the inhibition in assay [1] was 12.5%; in assay [2], 17.3%; in assay [3], 13.8%.

As for `Cc1cccc2nc(-c3ccc(-c4ccc(NC(=O)Nc5cccc(C#N)c5)cc4)cc3)[nH]c12`, the results for the inhibition in assay [1], in assay [2] and in assay [3] were 9.74%, 6.91% and 7.39%, respectively.

Turning to `COc1cccc(CNC[C@@H](O)[C@H](Cc2ccccc2)NC(=O)c2cc(C3CCCC3)cc(N3CCCCS3(=O)=O)c2)c1`, the inhibition came to 0.71% in assay [1], 1.78% in assay [2] and 0.92% in assay [3].

As to `O=c1c2sc(-c3ccc(Cl)cc3)cc2ncn1Cc1ccc(OCCN2CCCC2)c2ccccc12`, the inhibition was 4.34% in assay [1], 2.61% in assay [2] and 1.85% in assay [3].

In the case of `COc1cc(F)c2ncc(Cl)c([C@H](O)CN3CCC(NCc4cc5c(cn4)OCCO5)CC3)c2c1`, the results for the inhibition in assay [1], in assay [2] and in assay [3] were 7.62%, 7.47% and 2.15%, respectively.

The values above are taken from ChEMBL document CHEMBL3433997, “St. Jude Leishmania screening dataset” (2016).
